Consider 34 molecules from PubChem BioAssay AID2595 (National Center for Advancing Translational Sciences (NCATS), 2010).

Where “and” joins values, the source holds several entries; their conditions need not be identical. Identical values can stand only once. Inconclusive results are not listed. Calls of active or inactive are those of the source. The call rests on the fitted dose curve; in most records, active means well fitted inhibition curve with a large enough effect; inconclusive means small, poorly fitted or top-dose-only effect, or effect the other way; inactive means flat fitted curve, though single readings scatter.

Chain of Lysosomal acid glucosylceramidase (Homo sapiens) (P04062 whole entry, looked up): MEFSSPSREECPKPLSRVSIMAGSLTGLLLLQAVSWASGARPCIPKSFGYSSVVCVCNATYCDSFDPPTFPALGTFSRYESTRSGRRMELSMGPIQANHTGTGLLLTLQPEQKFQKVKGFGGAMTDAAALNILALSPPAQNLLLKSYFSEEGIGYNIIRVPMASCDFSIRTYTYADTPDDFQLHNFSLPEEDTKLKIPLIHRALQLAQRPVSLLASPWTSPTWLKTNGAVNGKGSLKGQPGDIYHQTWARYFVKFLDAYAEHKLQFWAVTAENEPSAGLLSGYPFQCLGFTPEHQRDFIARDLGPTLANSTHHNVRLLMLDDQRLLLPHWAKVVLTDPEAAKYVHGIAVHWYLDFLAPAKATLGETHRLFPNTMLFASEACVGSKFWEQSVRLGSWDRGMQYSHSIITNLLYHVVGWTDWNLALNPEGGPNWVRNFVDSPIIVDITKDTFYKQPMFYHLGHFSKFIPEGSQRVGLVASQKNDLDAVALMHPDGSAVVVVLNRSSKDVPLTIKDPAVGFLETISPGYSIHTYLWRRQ

The assay has as its target Lysosomal acid glucosylceramidase (Homo sapiens) (UniProt P04062). The assay is described as follows: qHTS Assay for Inhibitors and Activators of N370S glucocerebrosidase as a Potential Chaperone Treatment of Gaucher Disease: Purified Non-mutant Glucocerebrosidase. The following applies: purified wildtype GC, 4MU-beta-glucoside fluorescence, 40 min; series mostly up to 76.9 µM; activity change, negative = inhibition: at the top concentration. From the text:
NIH Chemical Genomics Center [NCGC] NIH Molecular Libraries Probe Production Centers Network [MLPCN] MLPCN Grant: MH086442-01 Assay Submitter (PI): Wei Zheng Glucocerebrosidase (GC) catalyzes the hydrolysis of beta-glucocerebroside to glucose and ceramide in lysosomes. Mutations in the glucocerebrosidase gene result in Gaucher disease, an autosomal recessive lysosomal storage disorder. Many of the mutations encountered in patients with Gaucher disease are missense alterations that may cause misfolding, decreased stability and/or mistrafficking of this lysosomal protein. […] These inhibitors include iminosugar analogs and three non-iminosugar inhibitors identified from a previous HTS of 62,000 compounds with the wild type recombinant enzyme. However, the enhancement of enzyme activity by the chaperone action of an enzyme inhibitor must be balanced against the direct inhibition of the enzyme. An enzyme activator could also function as a chaperone by binding to the enzyme and helping to correct its misfolding and mistrafficking. While activators for GC have not yet been identified, they may have better therapeutic potential than inhibitors. Therefore the discovery and development of chemical activators may provide a new strategy for the chaperone therapy. We have optimized a new assay using N370S mutant GC derived from the spleen of a Gaucher patient. […] In addition, the MLPCN compound library has expanded, which increases the chance of finding new and better probes. This assay characterizes compound activity using purified wildtype enzyme instead of mutant enzyme from tissue homogenate. Compound activity differences may be due to the absence of endogenous cofactors found in tissue homogenate as well as inherent differences in enzyme stability and catalytic activity between the N370S and wildtype forms of the protein.
NCGC Assay Protocol Summary: This is a fluorogenic enzyme assay with 4-methylumbelliferyl-beta-D-glucopyranoside as the substrate and purified wildtype glucocerebrosidase as the enzyme preparation. Upon the hydrolysis of this fluorogenic substrate, the resulting product, […] which can be detected by a standard fluorescence plate reader. Data were normalized to the controls for basal activity (without enzyme) and 100% activity (with enzyme). The AC50 values were determined from concentration-response data modeled with the standard Hill equation. Assay buffer: 50 mM citric acid (titrated with potassium phosphate to pH 5.0), 100 mM potassium chloride, 10 mM sodium chloride, 1 mM magnesium chloride, 0.01% Tween-20. 1536-well assay protocol: (1) Add 2 ul/well of glucocerebrosidase enzyme solution (5 nM final) (2) Add 23 nL compounds in DMSO solution. The final titration was 0.5 nM to 58 uM. (3) Add 2 ul of substrate (1 mM final) (4) Incubate at 37C for 40 min. (5) Add 2 ul stop solution (1M NaOH and 1M Glycine mixture, pH 10) (6) Detect the assay plate in a ViewLux plate reader (PerkinElmer) with Ex=365 nm and Em=440nm. Keywords: Glucocerebrosidase, beta-glucosidase, Gaucher Disease, pharmacological chaperone, chaperone therapy, high throughput screening, glucocerebrosidase inhibitor, MLSMR, MLSCN, NIH Roadmap, qHTS and NCGC
Turning to `O=S(=O)(c1cccc(C(F)(F)F)c1)N1CCN(c2nc(-c3cccs3)nc3cc(Cl)ccc23)CC1`, the “activity change, negative = inhibition” value is -10.7% (inactive).

With `Cc1ccc(S(=O)(=O)N2CCN(c3nc(-c4ccc(F)cc4)nc4cc(Cl)ccc34)CC2)cc1`, the “activity change, negative = inhibition” value is -8.86% (inactive). As to `O=S(=O)(c1ccccc1C(F)(F)F)N1CCN(c2nc(-c3cccs3)nc3ccccc23)CC1`, the Potency was 4.47 µM (active).

On to `Cc1ccc(Cl)cc1NC(=O)c1ccccc1OCC(=O)Nc1ccc(Cl)cc1`, for which the “activity change, negative = inhibition” value is 15.2% [at 57.5 µM] (inactive).

`O=S(=O)(c1ccc(F)cc1)N1CCN(c2nc(-c3cccc(Br)c3)nc3ccccc23)CC1`: the “activity change, negative = inhibition” value is -16.4% (inactive). For `NS(=O)(=O)c1ccc(S(=O)(=O)N2CCN(c3nc(-c4cccs4)nc4ccccc34)CC2)cc1`, the Potency is 15.8 µM (active). On to `O=S(=O)(c1ccc2ccccc2c1)N1CCN(c2nc(-c3cccs3)nc3ccccc23)CC1`, for which the Potency is 8.91 µM (active).

With `O=S(=O)(c1cccc2ccccc12)N1CCN(c2nc(-c3cccs3)nc3ccccc23)CC1`, the Potency was 14.1 µM (active). The same measure, in the same setting: then `COc1ccc(S(=O)(=O)N2CCN(c3nc(-c4cccs4)nc4ccccc34)CC2)cc1`, with 14.1 µM (active). Consider `O=S(=O)(c1ccc(Cl)cc1)N1CCN(c2nc(-c3ccc(Cl)cc3)nc3ccccc23)CC1`, for which the “activity change, negative = inhibition” value is -17.5% (inactive). Regarding `O=S(=O)(c1ccc(Cl)cc1)N1CCN(c2nc(Nc3cc(Cl)ccc3O)nc3ccccc23)CC1`, the Potency was 1.26 µM (active). As to `Cc1ccc(S(=O)(=O)N2CCN(c3nc(-c4cccs4)nc4ccccc34)CC2)cc1`, the Potency is 2 µM (active) and 10 µM (active). The same measure, in the same setting: then `c1csc(-c2nc(NCC3CCCO3)c3ccccc3n2)c1` (centres undefined), with 15.8 µM (active). For `COc1ccc(-c2nc(N3CCN(S(=O)(=O)c4ccc(F)cc4)CC3)c3ccccc3n2)cc1`, the “activity change, negative = inhibition” value was -25.8% (inactive). Regarding `OCCNc1nc(-c2cccs2)nc2ccccc12`, the Potency was 17.8 µM (active). With `O=S(=O)(c1ccc(Cl)cc1)N1CCN(c2nc(-c3cccc(Br)c3)nc3ccccc23)CC1`, the “activity change, negative = inhibition” value was -13.9% (inactive).

As for `O=S(=O)(c1ccccc1)N1CCN(c2nc(-c3ccc(F)cc3)nc3cc(Cl)ccc23)CC1`, the “activity change, negative = inhibition” value was -0.12% (inactive). Consider `O=S(=O)(c1ccc2c(c1)OCCO2)N1CCN(c2nc(-c3cccs3)nc3ccccc23)CC1`, for which the Potency was 2.51 µM (active). On the same count and under the same terms, the value for `CC(C)(C)C(=O)OCCNc1nc(-c2ccccc2)nc2ccccc12` was 0.708 µM (active). Regarding `Cc1ccc(-c2nc(N3CCN(S(=O)(=O)c4ccc(F)cc4)CC3)c3ccc(Cl)cc3n2)cc1`, the “activity change, negative = inhibition” value was -11.6% (inactive). Same read-out and setting: the value for `O=S(=O)(c1ccc(F)cc1)N1CCN(c2nc(-c3ccc(F)cc3)nc3cc(Cl)ccc23)CC1` was 4.56% (inactive). As for `S=C(NCCCc1cnc[nH]1)NCCCN(Cc1ccc(Cl)c(Cl)c1)c1ccc(Br)cn1`, the Potency was 0.708 µM (active). Consider `O=S(=O)(c1ccc(F)cc1)N1CCN(c2nc(-c3cccs3)nc3cc(Cl)ccc23)CC1`, for which the “activity change, negative = inhibition” value is 1.31% (inactive). Still for that read-out and setting: then `CC(C)C(C)NC(=O)CSc1nc2scc(-c3ccco3)c2c(=O)n1-c1ccccc1` (centres undefined), with -7.04% [at 57.5 µM] (inactive).

For `O=S(=O)(Cc1ccccc1)N1CCN(c2nc(-c3cccs3)nc3ccccc23)CC1`, the Potency is 10 µM (active). For `O=S(=O)(c1ccccc1Cl)N1CCN(c2nc(-c3cccs3)nc3ccccc23)CC1`, the Potency was 2.82 µM (active).

Turning to `O=S(=O)(c1ccc2c(c1)OCCO2)N1CCN(c2nc(-c3ccccc3)nc3ccccc23)CC1`, the Potency was 12.6 µM (active).

As for `O=S(=O)(c1ccc(F)cc1)N1CCN(c2nc(-c3ccccc3)nc3cc(Cl)ccc23)CC1`, the “activity change, negative = inhibition” value was -2.36% (inactive). `Cc1cc(C)cc(N(CC(=O)NC2CCCCCC2)S(=O)(=O)c2c(C)[nH]c(=O)[nH]c2=O)c1`: the Potency is 0.398 µM (active).

For `O=S(=O)(c1ccc(Cl)cc1)N1CCN(c2nc(-c3cccs3)nc3ccccc23)CC1`, the Potency is 2.51 µM (active) and 6.31 µM (active). For the molecule `O=S(=O)(c1ccc(Cl)cc1)N1CCN(c2nc(-c3ccc(F)cc3)nc3cc(Cl)ccc23)CC1`, the “activity change, negative = inhibition” value was -7.55% (inactive). For the molecule `COc1cccc(S(=O)(=O)N2CCN(c3nc(-c4cccs4)nc4ccccc34)CC2)c1`, the Potency is 10 µM (active).

Turning to `O=S(=O)(c1cccs1)N1CCN(c2nc(-c3cccs3)nc3ccccc23)CC1`, the Potency was 8.91 µM (active). As for `O=C(c1ccc2c(c1)OCCO2)N1CCN(c2nc(-c3cccs3)nc3ccccc23)CC1`, the Potency was 31.6 µM (active).
